In ChEMBL document CHEMBL2218924, “A broad activity screen in support of a chemogenomic map for kinase signalling research and drug discovery” (Biochem J, 2013):

What was measured:
[1] = biological target: T1, Ephrin type-A receptor 3 (Homo sapiens) (UniProt P29320); conditions: at 10 µM
T1 sequence (whole entry): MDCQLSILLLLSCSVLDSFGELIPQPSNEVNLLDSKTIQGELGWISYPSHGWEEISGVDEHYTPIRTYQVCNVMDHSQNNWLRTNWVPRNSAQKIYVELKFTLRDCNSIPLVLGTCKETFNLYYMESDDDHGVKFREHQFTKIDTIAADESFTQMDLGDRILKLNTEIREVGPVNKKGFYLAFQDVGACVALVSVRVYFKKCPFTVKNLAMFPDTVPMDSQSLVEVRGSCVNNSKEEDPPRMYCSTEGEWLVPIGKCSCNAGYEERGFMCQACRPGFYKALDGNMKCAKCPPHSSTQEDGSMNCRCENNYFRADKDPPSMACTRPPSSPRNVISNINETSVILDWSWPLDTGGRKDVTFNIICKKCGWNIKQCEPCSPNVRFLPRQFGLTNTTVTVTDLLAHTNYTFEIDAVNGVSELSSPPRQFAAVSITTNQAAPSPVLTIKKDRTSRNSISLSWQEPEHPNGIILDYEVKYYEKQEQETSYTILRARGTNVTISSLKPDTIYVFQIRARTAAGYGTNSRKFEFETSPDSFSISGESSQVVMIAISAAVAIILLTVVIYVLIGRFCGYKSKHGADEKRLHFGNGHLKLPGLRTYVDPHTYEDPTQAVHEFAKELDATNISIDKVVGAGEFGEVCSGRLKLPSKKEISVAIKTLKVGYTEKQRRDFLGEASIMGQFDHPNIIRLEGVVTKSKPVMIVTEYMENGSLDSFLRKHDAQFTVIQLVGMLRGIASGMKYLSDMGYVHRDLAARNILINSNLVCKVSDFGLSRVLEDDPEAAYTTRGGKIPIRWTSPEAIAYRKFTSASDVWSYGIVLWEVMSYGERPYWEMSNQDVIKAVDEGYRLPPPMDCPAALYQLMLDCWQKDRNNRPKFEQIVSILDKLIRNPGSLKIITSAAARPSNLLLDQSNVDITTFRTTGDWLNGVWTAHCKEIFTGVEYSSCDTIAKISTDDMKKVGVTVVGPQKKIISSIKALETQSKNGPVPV

[2] = biological target: Ephrin type-A receptor 4 (Homo sapiens) (UniProt P54764); conditions: at 1 µM
[3] = biological target: Ephrin type-A receptor 4 (Homo sapiens) (UniProt P54764); conditions: at 10 µM
[4] = biological target: Ephrin type-A receptor 5 (Homo sapiens) (UniProt P54756); conditions: at 1 µM
[5] = biological target: Ephrin type-A receptor 5 (Homo sapiens) (UniProt P54756); conditions: at 10 µM
[6] = biological target: Ephrin type-A receptor 7 (Homo sapiens) (UniProt Q15375); conditions: at 1 µM
[7] = biological target: Ephrin type-A receptor 7 (Homo sapiens) (UniProt Q15375); conditions: at 10 µM
[8] = biological target: T2, Ephrin type-A receptor 8 (Homo sapiens) (UniProt P29322); conditions: at 1 µM
T2 sequence (whole entry): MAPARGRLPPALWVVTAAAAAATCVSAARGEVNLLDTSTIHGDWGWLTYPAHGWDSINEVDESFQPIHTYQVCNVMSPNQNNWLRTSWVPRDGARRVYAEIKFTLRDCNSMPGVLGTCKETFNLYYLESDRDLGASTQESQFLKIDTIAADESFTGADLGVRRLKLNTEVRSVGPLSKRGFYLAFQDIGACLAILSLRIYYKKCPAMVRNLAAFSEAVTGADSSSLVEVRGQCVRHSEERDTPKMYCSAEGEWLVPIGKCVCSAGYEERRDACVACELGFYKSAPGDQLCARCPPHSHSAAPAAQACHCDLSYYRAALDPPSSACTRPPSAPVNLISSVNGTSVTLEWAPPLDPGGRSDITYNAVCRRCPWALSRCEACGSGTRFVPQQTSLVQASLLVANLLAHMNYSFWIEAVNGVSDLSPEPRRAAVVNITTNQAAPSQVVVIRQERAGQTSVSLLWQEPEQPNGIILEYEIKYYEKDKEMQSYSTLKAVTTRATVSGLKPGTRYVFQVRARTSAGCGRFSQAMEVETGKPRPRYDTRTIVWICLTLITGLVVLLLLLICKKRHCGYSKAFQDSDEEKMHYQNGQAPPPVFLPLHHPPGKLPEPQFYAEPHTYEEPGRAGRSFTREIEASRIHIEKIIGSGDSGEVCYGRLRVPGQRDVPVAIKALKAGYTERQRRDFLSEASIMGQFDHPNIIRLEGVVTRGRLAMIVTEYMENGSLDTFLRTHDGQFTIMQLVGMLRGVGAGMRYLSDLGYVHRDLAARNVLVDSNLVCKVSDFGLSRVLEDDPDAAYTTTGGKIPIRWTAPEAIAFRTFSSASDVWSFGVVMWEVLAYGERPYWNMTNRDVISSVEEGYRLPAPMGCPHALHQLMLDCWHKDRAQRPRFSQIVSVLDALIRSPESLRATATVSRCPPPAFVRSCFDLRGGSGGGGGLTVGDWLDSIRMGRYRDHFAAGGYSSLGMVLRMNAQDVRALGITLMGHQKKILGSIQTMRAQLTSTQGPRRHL

[9] = biological target: T2, Ephrin type-A receptor 8 (Homo sapiens); conditions: at 10 µM
[10] = biological target: T3, Ephrin type-B receptor 1 (Homo sapiens) (UniProt P54762); conditions: at 1 µM
T3 sequence (whole entry): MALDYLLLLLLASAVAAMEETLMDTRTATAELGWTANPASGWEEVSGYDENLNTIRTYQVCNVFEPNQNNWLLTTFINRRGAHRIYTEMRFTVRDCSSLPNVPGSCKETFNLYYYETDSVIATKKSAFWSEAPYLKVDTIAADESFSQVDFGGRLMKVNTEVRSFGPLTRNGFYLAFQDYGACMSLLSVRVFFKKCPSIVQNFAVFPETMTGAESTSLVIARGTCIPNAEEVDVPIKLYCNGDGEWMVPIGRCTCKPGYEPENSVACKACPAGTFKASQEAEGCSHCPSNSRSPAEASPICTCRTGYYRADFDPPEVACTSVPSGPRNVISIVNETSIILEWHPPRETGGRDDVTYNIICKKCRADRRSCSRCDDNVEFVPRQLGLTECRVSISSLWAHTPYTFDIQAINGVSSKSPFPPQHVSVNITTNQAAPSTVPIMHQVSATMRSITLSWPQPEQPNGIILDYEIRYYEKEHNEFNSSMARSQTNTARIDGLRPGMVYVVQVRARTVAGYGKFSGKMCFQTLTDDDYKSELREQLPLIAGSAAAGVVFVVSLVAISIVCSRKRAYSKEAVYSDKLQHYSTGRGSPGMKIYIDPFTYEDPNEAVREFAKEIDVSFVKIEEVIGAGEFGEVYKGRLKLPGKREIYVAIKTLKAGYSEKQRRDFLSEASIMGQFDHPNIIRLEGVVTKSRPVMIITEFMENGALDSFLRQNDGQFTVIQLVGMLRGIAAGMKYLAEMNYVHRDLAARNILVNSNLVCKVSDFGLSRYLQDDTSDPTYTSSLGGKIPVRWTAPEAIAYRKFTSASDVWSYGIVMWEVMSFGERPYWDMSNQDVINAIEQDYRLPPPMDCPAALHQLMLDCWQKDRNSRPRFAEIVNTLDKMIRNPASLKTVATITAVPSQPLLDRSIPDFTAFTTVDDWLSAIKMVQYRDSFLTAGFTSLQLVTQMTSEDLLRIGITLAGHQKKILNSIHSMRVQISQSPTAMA

[11] = biological target: T3, Ephrin type-B receptor 1 (Homo sapiens); conditions: at 10 µM
[12] = biological target: T4, Ephrin type-B receptor 2 (Homo sapiens) (UniProt P29323); conditions: at 1 µM
T4 sequence (whole entry): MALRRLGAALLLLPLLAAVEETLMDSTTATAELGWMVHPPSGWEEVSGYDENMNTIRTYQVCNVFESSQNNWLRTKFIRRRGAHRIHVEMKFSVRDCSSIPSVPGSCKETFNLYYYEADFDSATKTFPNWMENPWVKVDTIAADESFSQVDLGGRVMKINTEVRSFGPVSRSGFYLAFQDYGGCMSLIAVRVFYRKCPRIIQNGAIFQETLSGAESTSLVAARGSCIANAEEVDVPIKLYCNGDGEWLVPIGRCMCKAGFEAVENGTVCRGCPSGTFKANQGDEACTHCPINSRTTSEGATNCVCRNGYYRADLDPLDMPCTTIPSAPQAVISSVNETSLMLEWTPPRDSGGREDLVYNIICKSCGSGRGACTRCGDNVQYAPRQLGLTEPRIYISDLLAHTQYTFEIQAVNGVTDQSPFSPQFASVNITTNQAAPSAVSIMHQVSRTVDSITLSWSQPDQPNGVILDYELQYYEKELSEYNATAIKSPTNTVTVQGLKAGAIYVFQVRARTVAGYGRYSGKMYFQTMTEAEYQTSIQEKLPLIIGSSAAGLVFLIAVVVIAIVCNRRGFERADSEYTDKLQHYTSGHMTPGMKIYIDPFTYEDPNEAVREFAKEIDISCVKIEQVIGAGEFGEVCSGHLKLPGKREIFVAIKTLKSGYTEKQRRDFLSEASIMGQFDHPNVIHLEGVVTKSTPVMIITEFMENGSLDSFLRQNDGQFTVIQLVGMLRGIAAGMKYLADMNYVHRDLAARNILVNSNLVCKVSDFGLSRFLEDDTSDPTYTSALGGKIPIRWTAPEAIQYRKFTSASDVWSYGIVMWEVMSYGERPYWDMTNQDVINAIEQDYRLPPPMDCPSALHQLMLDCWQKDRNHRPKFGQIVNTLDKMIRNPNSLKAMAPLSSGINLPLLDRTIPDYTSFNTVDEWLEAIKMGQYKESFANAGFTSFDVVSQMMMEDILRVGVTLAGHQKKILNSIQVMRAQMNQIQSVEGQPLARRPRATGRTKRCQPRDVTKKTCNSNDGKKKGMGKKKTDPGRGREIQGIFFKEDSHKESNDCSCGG

[13] = biological target: T4, Ephrin type-B receptor 2 (Homo sapiens); conditions: at 10 µM
[14] = biological target: T5, Ephrin type-B receptor 3 (Homo sapiens) (UniProt P54753); conditions: at 1 µM
T5 sequence (whole entry): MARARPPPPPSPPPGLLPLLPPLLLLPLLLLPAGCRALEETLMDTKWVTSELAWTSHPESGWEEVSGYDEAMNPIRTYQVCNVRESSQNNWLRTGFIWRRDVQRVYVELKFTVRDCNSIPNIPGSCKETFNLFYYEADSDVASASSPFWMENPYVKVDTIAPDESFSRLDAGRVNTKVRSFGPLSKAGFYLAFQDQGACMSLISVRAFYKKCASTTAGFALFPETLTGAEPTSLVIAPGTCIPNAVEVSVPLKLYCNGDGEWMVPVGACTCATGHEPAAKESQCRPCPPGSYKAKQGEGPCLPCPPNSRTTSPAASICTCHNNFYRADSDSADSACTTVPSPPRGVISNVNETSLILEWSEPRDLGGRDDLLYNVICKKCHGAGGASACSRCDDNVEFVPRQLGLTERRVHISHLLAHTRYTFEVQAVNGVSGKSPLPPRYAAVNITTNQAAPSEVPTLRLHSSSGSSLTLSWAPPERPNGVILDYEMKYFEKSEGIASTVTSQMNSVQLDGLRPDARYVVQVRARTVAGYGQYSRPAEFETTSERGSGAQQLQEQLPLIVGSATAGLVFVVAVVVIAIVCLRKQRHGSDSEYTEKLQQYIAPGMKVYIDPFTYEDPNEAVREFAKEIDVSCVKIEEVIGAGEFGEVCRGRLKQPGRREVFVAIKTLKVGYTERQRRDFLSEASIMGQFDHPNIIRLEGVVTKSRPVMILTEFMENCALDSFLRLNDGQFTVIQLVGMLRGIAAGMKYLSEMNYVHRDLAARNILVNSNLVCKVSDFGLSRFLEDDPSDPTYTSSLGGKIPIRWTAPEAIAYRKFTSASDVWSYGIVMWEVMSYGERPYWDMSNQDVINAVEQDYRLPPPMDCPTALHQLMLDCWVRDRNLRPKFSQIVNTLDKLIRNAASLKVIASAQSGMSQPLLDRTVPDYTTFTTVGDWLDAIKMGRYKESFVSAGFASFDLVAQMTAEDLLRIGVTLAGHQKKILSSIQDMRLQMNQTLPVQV

[15] = biological target: T5, Ephrin type-B receptor 3 (Homo sapiens); conditions: at 10 µM
[16] = biological target: T6, Ephrin type-B receptor 4 (Homo sapiens) (UniProt P54760); conditions: at 1 µM
T6 sequence (whole entry): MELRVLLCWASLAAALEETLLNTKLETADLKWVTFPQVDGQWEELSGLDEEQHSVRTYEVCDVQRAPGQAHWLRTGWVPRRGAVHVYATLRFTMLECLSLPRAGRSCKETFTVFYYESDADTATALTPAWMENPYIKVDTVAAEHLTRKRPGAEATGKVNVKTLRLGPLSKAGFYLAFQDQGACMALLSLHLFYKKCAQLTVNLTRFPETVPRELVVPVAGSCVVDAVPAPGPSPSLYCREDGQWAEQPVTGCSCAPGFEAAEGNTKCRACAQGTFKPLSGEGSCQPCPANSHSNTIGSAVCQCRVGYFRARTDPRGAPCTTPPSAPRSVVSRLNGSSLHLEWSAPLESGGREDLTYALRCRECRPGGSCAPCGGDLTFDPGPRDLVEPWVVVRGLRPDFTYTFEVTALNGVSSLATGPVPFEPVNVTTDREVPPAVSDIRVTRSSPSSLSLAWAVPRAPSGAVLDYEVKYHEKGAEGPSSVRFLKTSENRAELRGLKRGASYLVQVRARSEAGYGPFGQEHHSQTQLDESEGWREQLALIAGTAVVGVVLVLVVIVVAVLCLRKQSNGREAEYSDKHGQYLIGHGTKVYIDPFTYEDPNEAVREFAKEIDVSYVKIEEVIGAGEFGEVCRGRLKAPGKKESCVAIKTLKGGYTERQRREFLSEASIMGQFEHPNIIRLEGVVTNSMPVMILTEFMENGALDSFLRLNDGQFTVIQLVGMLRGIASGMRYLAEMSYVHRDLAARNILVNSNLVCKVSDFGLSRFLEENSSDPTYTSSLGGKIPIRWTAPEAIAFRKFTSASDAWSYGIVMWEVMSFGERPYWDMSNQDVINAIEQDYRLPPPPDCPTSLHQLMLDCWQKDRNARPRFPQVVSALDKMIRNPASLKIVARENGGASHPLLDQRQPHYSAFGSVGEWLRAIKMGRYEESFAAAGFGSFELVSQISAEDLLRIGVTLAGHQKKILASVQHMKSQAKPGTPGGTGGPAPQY

[17] = biological target: T6, Ephrin type-B receptor 4 (Homo sapiens); conditions: at 10 µM
[18] = biological target: Focal adhesion kinase 1 (Homo sapiens) (UniProt Q05397); conditions: at 1 µM
Sequence of Focal adhesion kinase 1 (Homo sapiens) (Q05397 2-1052 limits assumed): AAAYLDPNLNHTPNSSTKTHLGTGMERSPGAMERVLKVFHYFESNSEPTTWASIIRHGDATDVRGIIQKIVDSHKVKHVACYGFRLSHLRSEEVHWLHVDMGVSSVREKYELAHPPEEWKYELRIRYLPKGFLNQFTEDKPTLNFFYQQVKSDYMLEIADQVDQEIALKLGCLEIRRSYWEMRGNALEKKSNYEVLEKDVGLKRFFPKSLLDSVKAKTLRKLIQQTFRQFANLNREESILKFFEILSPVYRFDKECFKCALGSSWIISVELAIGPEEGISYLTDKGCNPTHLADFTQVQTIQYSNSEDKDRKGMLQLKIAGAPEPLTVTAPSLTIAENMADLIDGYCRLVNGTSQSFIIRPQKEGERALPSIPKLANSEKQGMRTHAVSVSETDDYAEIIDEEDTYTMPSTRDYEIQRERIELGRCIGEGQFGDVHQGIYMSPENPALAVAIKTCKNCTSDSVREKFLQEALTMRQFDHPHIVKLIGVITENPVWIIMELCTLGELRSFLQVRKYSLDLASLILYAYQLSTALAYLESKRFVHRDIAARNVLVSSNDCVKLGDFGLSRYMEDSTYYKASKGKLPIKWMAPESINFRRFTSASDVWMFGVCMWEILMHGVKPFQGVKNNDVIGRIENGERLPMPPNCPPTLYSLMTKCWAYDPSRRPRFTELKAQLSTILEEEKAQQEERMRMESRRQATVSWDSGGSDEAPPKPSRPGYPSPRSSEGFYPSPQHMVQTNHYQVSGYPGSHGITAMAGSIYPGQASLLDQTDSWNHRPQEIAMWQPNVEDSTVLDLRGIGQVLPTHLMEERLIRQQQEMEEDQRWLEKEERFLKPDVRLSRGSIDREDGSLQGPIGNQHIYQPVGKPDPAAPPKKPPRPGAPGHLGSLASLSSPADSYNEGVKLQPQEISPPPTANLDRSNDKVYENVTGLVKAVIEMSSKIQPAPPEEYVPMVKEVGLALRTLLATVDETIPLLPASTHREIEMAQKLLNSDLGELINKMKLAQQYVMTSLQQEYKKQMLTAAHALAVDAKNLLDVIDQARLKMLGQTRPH

Sequence of Ephrin type-A receptor 4 (Homo sapiens) (P54764 whole entry): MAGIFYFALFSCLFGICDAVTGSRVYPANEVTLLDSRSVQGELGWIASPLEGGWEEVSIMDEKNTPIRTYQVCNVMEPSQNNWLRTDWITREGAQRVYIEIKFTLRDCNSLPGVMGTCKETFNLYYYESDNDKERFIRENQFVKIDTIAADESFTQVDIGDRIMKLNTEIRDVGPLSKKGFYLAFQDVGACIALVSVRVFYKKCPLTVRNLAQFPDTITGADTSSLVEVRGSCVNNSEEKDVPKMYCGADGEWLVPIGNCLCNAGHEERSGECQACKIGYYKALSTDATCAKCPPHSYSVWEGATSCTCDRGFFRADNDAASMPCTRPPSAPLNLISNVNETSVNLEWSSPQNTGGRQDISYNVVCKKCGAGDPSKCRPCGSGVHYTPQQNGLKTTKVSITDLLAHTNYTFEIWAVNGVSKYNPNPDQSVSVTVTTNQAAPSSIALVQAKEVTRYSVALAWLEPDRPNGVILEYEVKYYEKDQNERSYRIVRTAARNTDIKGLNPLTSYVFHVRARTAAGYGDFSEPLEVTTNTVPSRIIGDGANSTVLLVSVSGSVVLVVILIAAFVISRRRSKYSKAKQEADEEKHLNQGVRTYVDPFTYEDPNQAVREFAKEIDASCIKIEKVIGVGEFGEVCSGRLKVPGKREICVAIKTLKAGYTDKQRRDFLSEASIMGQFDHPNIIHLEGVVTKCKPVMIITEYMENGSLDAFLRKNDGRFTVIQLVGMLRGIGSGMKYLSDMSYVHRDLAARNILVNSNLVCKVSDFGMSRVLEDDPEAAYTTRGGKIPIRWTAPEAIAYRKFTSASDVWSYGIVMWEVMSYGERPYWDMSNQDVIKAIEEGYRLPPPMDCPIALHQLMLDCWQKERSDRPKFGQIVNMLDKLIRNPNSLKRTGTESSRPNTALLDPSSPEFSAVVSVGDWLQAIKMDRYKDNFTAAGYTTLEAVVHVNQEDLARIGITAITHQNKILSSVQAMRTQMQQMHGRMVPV
Sequence of Ephrin type-A receptor 5 (Homo sapiens) (P54756 whole entry): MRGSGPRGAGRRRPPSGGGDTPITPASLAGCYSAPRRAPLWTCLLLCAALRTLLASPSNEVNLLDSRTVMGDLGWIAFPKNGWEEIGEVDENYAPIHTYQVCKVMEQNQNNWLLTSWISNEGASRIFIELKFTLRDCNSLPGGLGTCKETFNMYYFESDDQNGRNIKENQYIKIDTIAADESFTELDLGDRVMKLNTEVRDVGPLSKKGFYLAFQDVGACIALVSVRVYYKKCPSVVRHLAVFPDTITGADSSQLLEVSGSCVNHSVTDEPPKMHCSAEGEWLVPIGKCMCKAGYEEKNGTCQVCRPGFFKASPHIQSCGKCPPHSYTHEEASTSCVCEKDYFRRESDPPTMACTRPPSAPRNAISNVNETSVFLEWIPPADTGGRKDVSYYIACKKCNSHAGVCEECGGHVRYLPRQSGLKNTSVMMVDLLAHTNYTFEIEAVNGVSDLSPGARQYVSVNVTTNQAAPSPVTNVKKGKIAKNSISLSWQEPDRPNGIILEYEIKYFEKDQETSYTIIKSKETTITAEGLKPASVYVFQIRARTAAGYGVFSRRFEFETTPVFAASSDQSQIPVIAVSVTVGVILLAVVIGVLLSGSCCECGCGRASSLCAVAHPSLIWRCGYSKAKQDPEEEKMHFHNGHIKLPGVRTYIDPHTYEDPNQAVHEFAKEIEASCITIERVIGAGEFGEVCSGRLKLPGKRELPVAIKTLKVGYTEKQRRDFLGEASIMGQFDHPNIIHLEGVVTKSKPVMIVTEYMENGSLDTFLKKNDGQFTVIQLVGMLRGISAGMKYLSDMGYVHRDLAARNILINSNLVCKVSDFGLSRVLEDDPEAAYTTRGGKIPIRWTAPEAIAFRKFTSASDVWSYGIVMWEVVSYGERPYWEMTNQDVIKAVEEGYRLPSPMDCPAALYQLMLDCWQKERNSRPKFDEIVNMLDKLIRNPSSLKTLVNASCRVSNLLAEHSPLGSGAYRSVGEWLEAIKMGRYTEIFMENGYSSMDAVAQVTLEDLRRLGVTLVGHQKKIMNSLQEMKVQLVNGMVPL
Sequence of Ephrin type-A receptor 7 (Homo sapiens) (Q15375 28-998 limits assumed): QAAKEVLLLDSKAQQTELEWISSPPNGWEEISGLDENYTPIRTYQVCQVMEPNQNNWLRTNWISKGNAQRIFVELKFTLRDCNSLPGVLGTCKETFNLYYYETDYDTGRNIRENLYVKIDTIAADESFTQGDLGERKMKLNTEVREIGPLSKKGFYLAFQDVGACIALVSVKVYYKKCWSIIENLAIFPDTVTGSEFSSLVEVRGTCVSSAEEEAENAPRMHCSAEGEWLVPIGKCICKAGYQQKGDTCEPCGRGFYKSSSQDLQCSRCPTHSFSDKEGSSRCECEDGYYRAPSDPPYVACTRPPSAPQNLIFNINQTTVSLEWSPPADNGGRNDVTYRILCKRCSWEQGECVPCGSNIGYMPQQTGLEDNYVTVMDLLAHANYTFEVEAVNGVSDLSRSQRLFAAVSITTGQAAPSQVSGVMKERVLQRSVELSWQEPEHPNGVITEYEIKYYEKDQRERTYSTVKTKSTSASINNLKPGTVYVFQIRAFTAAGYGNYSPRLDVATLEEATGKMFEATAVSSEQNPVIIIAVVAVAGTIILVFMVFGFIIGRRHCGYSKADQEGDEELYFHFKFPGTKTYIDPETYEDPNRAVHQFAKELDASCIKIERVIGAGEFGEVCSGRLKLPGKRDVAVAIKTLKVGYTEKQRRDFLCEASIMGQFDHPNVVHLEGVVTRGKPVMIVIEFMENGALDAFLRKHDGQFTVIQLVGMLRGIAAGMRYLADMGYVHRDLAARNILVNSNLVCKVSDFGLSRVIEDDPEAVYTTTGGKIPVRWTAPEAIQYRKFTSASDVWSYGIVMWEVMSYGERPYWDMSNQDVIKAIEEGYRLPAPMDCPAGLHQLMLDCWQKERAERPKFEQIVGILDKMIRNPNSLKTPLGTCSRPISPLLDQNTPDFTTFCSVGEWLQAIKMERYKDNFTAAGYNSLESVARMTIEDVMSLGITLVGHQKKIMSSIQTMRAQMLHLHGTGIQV

COc1cc2ncnc(Nc3ccc(OCc4ccccc4)cc3)c2cc1OC
residual activity [1]: 113% | residual activity [2]: 118% | residual activity [3]: 93% | residual activity [4]: 116% | residual activity [5]: 104% | residual activity [6]: 109% | residual activity [7]: 90% | residual activity [8]: 118% | residual activity [9]: 101% | residual activity [10]: 94% | residual activity [11]: 106% | residual activity [12]: 118% | residual activity [13]: 114% | residual activity [14]: 117% (inactive) | residual activity [15]: 100% | residual activity [16]: 117% | residual activity [17]: 132% | residual activity [18]: 136%
